About 2,000 (36%) of roughly 5,500 compounds were called active. Not shown: some 18% with an inconclusive outcome. Cut-off read from the data, not from the text of the source: active = normalized growth mostly below about 0.91 (no sharp cut-off); inconclusive = no clear call, values can overlap the other calls; inactive = mostly above about 0.92. The list shows a part of the results.
Assay: chemical genetic growth profiling, strain panel (AID 1159580);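 note: tested at 20 µM; growth read once vehicle control cultures reached saturation at 30 °C; 1 = growth at the plate median or of vehicle wells; lower values mean less growth of the strain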
Settings: S. cerevisiae deletion strains, growth OD

Measured: normalized growth

O=C1c2ccccc2O[C@@H](c2ccccc2)[C@@H]1NC1CCCCC1
active: locus YDL101C, strain DUN1, hits give low values 0.898 | locus YDL132W, strain cdc53, hits give low values 0.887 | locus YDR052C, strain DBF4, hits give low values 0.907 | locus YDR054C, strain cdc34, hits give low values 0.872 | locus YFL009W, strain cdc4, hits give low values 0.884 | locus YFR028C, strain CDC14, hits give low values 0.888 | locus YHR030C, strain SLT2, hits give low values 0.697 | locus YJR016C, strain ILV3, hits give low values 0.898 | locus YLR113W, strain HOG1, hits give low values 0.747 | locus YNL006W, strain LST8, hits give low values 0.906
inactive: locus YAR019C, strain CDC15, hits give low values 0.904 | locus YBL105C, strain PKC1, hits give low values 0.909 | locus YBR135W, strain CKS1, hits give low values 0.914 | locus YBR136W, strain MEC1, hits give low values 0.916 | locus YBR160W, strain CDC28, hits give low values 0.927 | locus YDL017W, strain CDC7, hits give low values 0.914 | locus YDL028C, strain MPS1, hits give low values 0.913 | locus YDL108W, strain KIN28, hits give low values 0.924 | locus YDL214C, strain PRR2, hits give low values 0.883 | locus YDR226W, strain ADK1, hits give low values 0.898 | locus YDR477W, strain SNF1, hits give low values 0.87 | locus YER123W, strain YCK3, hits give low values 0.843 | locus YER133W, strain GLC7, hits give low values 0.841 | locus YFL029C, strain CAK1, hits give low values 0.91 | locus YFR003C, strain YPI1, hits give low values 0.915 | locus YFR019W, strain FAB1, hits give low values 0.889 | locus YGR040W, strain KSS1, hits give low values 0.866 | locus YGR052W, strain FMP48, hits give low values 0.885 | locus YGR092W, strain DBF2, hits give low values 0.871 | locus YHR079C, strain IRE1, hits give low values 0.852 | locus YHR082C, strain KSP1, hits give low values 0.933 | locus YHR205W, strain SCH9, hits give low values 0.898 | locus YIL147C, strain SLN1, hits give low values 0.909 | locus YJL095W, strain BCK1, hits give low values 0.792 | locus YJL128C, strain PBS2, hits give low values 0.872 | locus YJL157C, strain FAR1, hits give low values 0.849 | locus YJR066W, strain TOR1 (second series), hits give low values 0.771 | locus YJR066W, strain TOR1, hits give low values 0.888 | locus YKL048C, strain ELM1, hits give low values 0.901 | locus YKL067W, strain YNK1, hits give low values 0.903 | locus YKL101W, strain HSL1, hits give low values 0.906 | locus YKL193C, strain SDS22, hits give low values 0.902 | locus YKL203C, strain TOR2, hits give low values 0.922 | locus YLR133W, strain CKI1, hits give low values 0.897 | locus YLR403W, strain SFP1, hits give low values 0.849 | locus YML070W, strain DAK1, hits give low values 0.871 | locus YMR001C, strain CDC5, hits give low values 0.901 | locus YMR205C, strain PFK2 (second series), hits give low values 0.878 | locus YMR277W, strain FCP1, hits give low values 0.905 | locus YNL020C, strain ARK1, hits give low values 0.901 | locus YNL161W, strain CBK1, hits give low values 0.9 | locus YNL183C, strain NPR1, hits give low values 0.941 | locus YNL207W, strain RIO2, hits give low values 0.898 | locus YNL222W, strain SSU72, hits give low values 0.919 | locus YNL307C, strain MCK1 (second series), hits give low values 0.904 | locus YOL078W, strain AVO1, hits give low values 0.9 | locus YOL136C, strain PFK27, hits give low values 0.887 | locus YOR061W, strain CKA2, hits give low values 0.867 | locus YOR119C, strain RIO1, hits give low values 0.945 | locus YOR231W, strain MKK1, hits give low values 0.874 | locus YOR329C, strain SCD5, hits give low values 0.909 | locus YPL031C, strain PHO85, hits give low values 0.867 | locus YPL153C, strain RAD53, hits give low values 0.864 | locus YPL204W, strain HRR25, hits give low values 0.843 | locus YPL209C, strain IPL1, hits give low values 0.917 | locus YPL256C, strain CLN2, hits give low values 0.858 | locus YPR025C, strain CCL1, hits give low values 0.914 | locus YPR106W, strain ISR1, hits give low values 0.91 | locus YPR111W, strain DBF20, hits give low values 0.92 | strain NNK1, hits give low values 0.905 | strain TSCII, hits give low values 0.881

Nc1ccc(N2C(=O)c3ccccc3C2=O)c(Cl)c1
inactive: locus YAL040C, strain CLN3, hits give low values 1.06 | locus YCL061C, strain MRC1 (second series), hits give low values 1.01 | locus YER002W, strain NOP16, hits give low values 0.974 | locus YGR078C, strain PAC10, hits give low values 0.98 | locus YJR075W, strain HOC1, hits give low values 1 | locus YNL153C, strain GIM3, hits give low values 0.995 | locus YNL175C, strain NOP13, hits give low values 0.958 | locus YNL197C, strain WHI3, hits give low values 0.935 | locus YNL224C, strain SQS1, hits give low values 0.94 | locus YNL322C, strain KRE1, hits give low values 0.986 | locus YOR083W, strain WHI5 (second series), hits give low values 1.02

Source: PubChem BioAssay AID1159580 (chemical genetic matrix, 2015)
